# Laboratory results reported in the supplement of paper PMC8728848.
# The entries come from a sample that favours the strongest signals as a whole.
# B1: SP16663B-bot-321-25-321 (Bacteroides ovatus) (protein)
# chain: DDDDEVTMNSKFYLSTKVFPVDSYEASLSVILKDNSVVVNELQPNYRFVACATERLSKDVKITADSDDNLVSAYNKANDTEYNILPAENYSFTNKTVTIENGESVSGDSIKIELLNVGSLTTEGGYLLPVTISSIEGNNLDALSSNRGVVYLKIQNIHVNVESGQPAEGTLIADRSGWTVKVAPTTRGDAKNLIDGTNSDVARDGGAEYWLTVDIGKVQTLTGIRNKCYASSYSPTAVEVFTSSDGAKWKSIGAVTISKSGTQYIKFSKAVETRYLKYYVKQGPNTVSLTEFDLYAK
# B2: NKp30 (Homo sapiens), O14931 (protein)
# chain: MAWMLLLILIMVHPGSCALWVSQPPEIRTLEGSSAFLPCSFNASQGRLAIGSVTWFRDEVVPGKEVRNGTPERFGRLAPLASSRFLHDHQAELHIRDVRGHDASIYVCRVEVLGLGVGTGNGTRLVVRKEHPQLGAGTHADPEAPEAEGAPSVFLFPPKPKDTLMISRTPEVTCVVVDVSHEDPEVKFNWYVDGVEVHNAKTPREEQYNSTYRVVSVLTVLHQDWLNGKEYKCKVSNKALPAPIEKTISKAKGQPREPQVYTLPPSRDELTKNQVSLTCLVKGFYPSDIAVEWESNGQPENNYKTTPPVLDSDGSFFLYSKLTVDKSRWQQGNVFSCSVMHEALHNHYTQKSLSLSPGK
# Legend:
# Assay in all cases: glycan array binding signal (z-score within array); higher = stronger binding
# Conditions in all cases: glycan notation: IUPAC condensed, linker removed
# [1] = biological target: Neu5Ac(a2-3)Gal(b1-3)GalNAc(b1-4)[Neu5Ac(a2-8)Neu5Ac(a2-3)]Gal(b1-4)Glc
# Outline: (§1)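 The binding signal is a Z-score computed within each array. Data were drawn from 3228 arrays in the Consortium for Functional Glycomics database, restricted to those with a known protein sequence. Scores were averaged over arrays of the same protein sequence at different concentrations or buffers, and over linkers, and negative values can be taken as non-binding.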
# [2] = biological target: Neu5Ac(a2-3)Gal(b1-4)GlcNAc(b1-2)[Neu5Ac(a2-3)Gal(b1-4)GlcNAc(b1-4)]Man(a1-3)[GlcNAc(b1-4)][Neu5Ac(a2-3)Gal(b1-4)GlcNAc(b1-4)Man(a1-6)]Man(b1-4)GlcNAc(b1-4)GlcNAc
# Outline: as §1
# [3] = biological target: Neu5Ac(a2-3)Gal(b1-4)[Fuc(a1-3)]GlcNAc
# Outline: as §1
# [4] = biological target: Neu5Ac(a2-3)Gal(b1-4)[Fuc(a1-3)]GlcNAc6S
# Outline: as §1
# [5] = biological target: Neu5Ac(a2-6)Gal(b1-4)GlcNAc(b1-2)Man(a1-3)[Neu5Ac(a2-6)Gal(b1-4)GlcNAc(b1-2)Man(a1-6)]Man(b1-4)GlcNAc(b1-4)[Fuc(a1-6)]GlcNAc
# Outline: as §1
# [6] = biological target: Neu5Ac(a2-6)Gal(b1-4)GlcNAc(b1-2)Man(a1-6)[Gal(b1-4)GlcNAc(b1-2)Man(a1-3)]Man(b1-4)GlcNAc(b1-4)GlcNAc
# Outline: as §1
# [7] = biological target: Neu5Ac(a2-6)Gal(b1-4)GlcNAc(b1-3)Gal(b1-4)GlcNAc(b1-3)GalNAc
# Outline: as §1
# [8] = biological target: Neu5Ac(a2-8)Neu5Ac(a2-3)Gal(b1-3)GalNAc(b1-4)[Neu5Ac(a2-3)]Gal(b1-4)Glc
# Outline: as §1
# [9] = biological target: Neu5Ac(a2-8)Neu5Ac(a2-3)[Gal(b1-3)GalNAc(b1-4)]Gal(b1-4)Glc
# Outline: as §1
# Neu5Ac(b2-6)GalNAc = biological target: Neu5Ac(b2-6)GalNAc
# Outline: as §1
# [10] = biological target: Neu5Ac9Ac(a2-3)Gal(b1-3)GlcNAc
# Outline: as §1
# [11] = biological target: Neu5Gc(a2-3)Gal(b1-4)GlcNAc(b1-3)Gal(b1-4)GlcNAc(b1-2)Man(a1-3)[Neu5Gc(a2-3)Gal(b1-4)GlcNAc(b1-3)Gal(b1-4)GlcNAc(b1-2)Man(a1-6)]Man(b1-4)GlcNAc(b1-4)GlcNAc
# Outline: as §1
# [12] = biological target: Neu5Gc(a2-6)Gal(b1-4)GlcNAc
# Outline: as §1
# Fuc(a1-2)Gal(b1-4)Glc = biological target: Fuc(a1-2)Gal(b1-4)Glc
# Outline: as §1
# [13] = biological target: Fuc(a1-2)Gal(b1-4)[Fuc(a1-3)]GlcNAc
# Outline: as §1
# Fuc(a1-2)[Gal(a1-3)]Gal = biological target: Fuc(a1-2)[Gal(a1-3)]Gal
# Outline: as §1
# [14] = biological target: Fuc(a1-2)[GalNAc(a1-3)]Gal(b1-4)[Fuc(a1-3)]GlcNAc
# Outline: as §1
# [15] = biological target: Fuc(a1-2)[GalNAc(a1-4)]Gal(b1-4)GlcNAc
# Outline: as §1
# Fuc(a1-3)GlcNAc = biological target: Fuc(a1-3)GlcNAc
# Outline: as §1
# Gal(a1-2)Gal = biological target: Gal(a1-2)Gal
# Outline: as §1
# Gal(a1-3)Gal = biological target: Gal(a1-3)Gal
# Outline: as §1
# Gal(a1-3)Gal(b1-4)Glc = biological target: Gal(a1-3)Gal(b1-4)Glc
# Outline: as §1
# Gal(a1-6)Glc = biological target: Gal(a1-6)Glc
# Outline: as §1
# [16] = biological target: Gal(b1-3)GalNAc(b1-4)[Neu5Ac(a2-3)]Gal(b1-4)Glc
# Outline: as §1
# [17] = biological target: Gal(b1-3)[Neu5Ac(b2-6)]GalNAc
# Outline: as §1
# [18] = biological target: Gal(b1-4)GalNAc(a1-3)[Fuc(a1-2)]Gal(b1-4)GlcNAc
# Outline: as §1
# [19] = biological target: Gal(b1-4)GlcNAc(b1-3)Gal(b1-4)GlcNAc(b1-3)Gal(b1-4)GlcNAc
# Outline: as §1
# [20] = biological target: Gal(b1-4)GlcNAc(b1-3)[Gal(b1-4)GlcNAc(b1-6)]Gal(b1-4)GlcNAc
# Outline: as §1
# Gal3S(b1-3)GalNAc = biological target: Gal3S(b1-3)GalNAc
# Outline: as §1
# Gal3S(b1-4)Glc = biological target: Gal3S(b1-4)Glc
# Outline: as §1
# Gal3S(b1-4)GlcNAc6S = biological target: Gal3S(b1-4)GlcNAc6S
# Outline: as §1
# GalNAc(b1-3)GalNAc = biological target: GalNAc(b1-3)GalNAc
# Outline: as §1
# Glc(a1-4)Glc = biological target: Glc(a1-4)Glc
# Outline: as §1
# GlcNAc(b1-3)Man = biological target: GlcNAc(b1-3)Man
# Outline: as §1
# GlcNAc(b1-4)GlcNAc = biological target: GlcNAc(b1-4)GlcNAc
# Outline: as §1
# Kdn(a2-3)Gal(b1-4)GlcNAc = biological target: Kdn(a2-3)Gal(b1-4)GlcNAc
# Outline: as §1
# [21] = biological target: Man(a1-2)Man(a1-6)[Man(a1-3)]Man(a1-6)[Man(a1-2)Man(a1-2)Man(a1-3)]Man
# Outline: as §1
# [22] = biological target: Man(a1-2)Man(a1-6)[Man(a1-3)]Man(a1-6)[Man(a1-2)Man(a1-2)Man(a1-3)]Man(b1-4)GlcNAc(b1-4)GlcNAc
# Outline: as §1
# [23] = biological target: Neu5Ac(a2-3)Gal(b1-4)[Fuc(a1-3)]GlcNAc(b1-3)Gal(b1-4)[Fuc(a1-3)]GlcNAc(b1-3)Gal(b1-4)[Fuc(a1-3)]GlcNAc
# Outline: as §1
# [24] = biological target: Neu5Ac(a2-6)Gal(b1-4)GlcNAc(b1-3)Gal(b1-4)[Fuc(a1-3)]GlcNAc(b1-3)Gal(b1-4)[Fuc(a1-3)]GlcNAc
# Outline: as §1
# [25] = biological target: Neu5Ac(a2-8)Neu5Ac(a2-8)Neu5Ac(a2-3)[GalNAc(b1-4)]Gal(b1-4)Glc
# Outline: as §1
# [26] = biological target: Neu5Ac9Ac(a2-6)Gal(b1-4)GlcNAc
# Outline: as §1
binder,measurement,setting,value
B1,glycan array binding signal (z-score),[1],0.469
same,glycan array binding signal (z-score),[2],-0.146
same,glycan array binding signal (z-score),[3],-0.258
same,glycan array binding signal (z-score),[4],-0.406
same,glycan array binding signal (z-score),[5],0.583
same,glycan array binding signal (z-score),[6],-0.492
same,glycan array binding signal (z-score),[7],-0.34
same,glycan array binding signal (z-score),[8],-0.244
same,glycan array binding signal (z-score),[9],0.154
same,glycan array binding signal (z-score),Neu5Ac(b2-6)GalNAc,-0.878
same,glycan array binding signal (z-score),[10],0.033
same,glycan array binding signal (z-score),[11],-0.142
same,glycan array binding signal (z-score),[12],0.696
B2,glycan array binding signal (z-score),Fuc(a1-2)Gal(b1-4)Glc,-0.091
same,glycan array binding signal (z-score),[13],0.195
same,glycan array binding signal (z-score),Fuc(a1-2)[Gal(a1-3)]Gal,0.375
same,glycan array binding signal (z-score),[14],0.416
same,glycan array binding signal (z-score),[15],-0.379
same,glycan array binding signal (z-score),Fuc(a1-3)GlcNAc,13.9
same,glycan array binding signal (z-score),Gal(a1-2)Gal,1.41
same,glycan array binding signal (z-score),Gal(a1-3)Gal,1.89
same,glycan array binding signal (z-score),Gal(a1-3)Gal(b1-4)Glc,2.48
same,glycan array binding signal (z-score),Gal(a1-6)Glc,6.49
same,glycan array binding signal (z-score),[16],-0.671
same,glycan array binding signal (z-score),[17],-0.317
same,glycan array binding signal (z-score),[18],0.071
same,glycan array binding signal (z-score),[19],-0.44
same,glycan array binding signal (z-score),[20],0.041
same,glycan array binding signal (z-score),Gal3S(b1-3)GalNAc,-0.265
same,glycan array binding signal (z-score),Gal3S(b1-4)Glc,-0.02
same,glycan array binding signal (z-score),Gal3S(b1-4)GlcNAc6S,-0.253
same,glycan array binding signal (z-score),GalNAc(b1-3)GalNAc,1.68
same,glycan array binding signal (z-score),Glc(a1-4)Glc,0.053
same,glycan array binding signal (z-score),GlcNAc(b1-3)Man,-0.416
same,glycan array binding signal (z-score),GlcNAc(b1-4)GlcNAc,0.115
same,glycan array binding signal (z-score),Kdn(a2-3)Gal(b1-4)GlcNAc,-0.251
same,glycan array binding signal (z-score),[21],-0.314
same,glycan array binding signal (z-score),[22],-0.41
same,glycan array binding signal (z-score),[23],-0.204
same,glycan array binding signal (z-score),[24],-0.38
same,glycan array binding signal (z-score),[25],-0.221
same,glycan array binding signal (z-score),[26],0.048
